{
  "source": "ChEMBL document CHEMBL3988442",
  "about": "“University of Dundee, Small-Polar-MMV Screening Library” (2021)",
  "note": "Screen size: about 69,000 compounds; about 950 (1.4%) showed an effect of 50% or more. Shown is part of a subset that was picked to be rich in strong results.",
  "data": [
    {"tested_on": "Mycobacterium tuberculosis", "assay": "Cornell M. t heat shock assay; note: in the data most compounds retested in dose-response had high values", "format": "functional, organism-based", "set-up": "dose or concentration left out as unconfirmed", "units": {"Percent Effect": "%"}, "values": [
      {"smiles": "O=C(O)C(F)(F)F.O=C(O)C(F)(F)F.c1cc(CO[C@@H]2CN(Cc3ccoc3)[C@@H]3CCCO[C@@H]32)ccn1", "Percent Effect": 21.84},
      {"smiles": "COc1ccc(-c2cc(C3CCNCC3)ccn2)cc1.Cl", "Percent Effect": -16.31},
      {"smiles": "CN1CCN(C(=O)c2cnsn2)c2ccc(F)cc21", "Percent Effect": 82.14},
      {"smiles": "CN(Cc1ccsc1)c1nc(-c2ccccn2)nc2c1CCNCC2", "Percent Effect": 90.45},
      {"smiles": "O=C(c1ccoc1)N1CCc2ncnc(NCc3ccccn3)c2CC1", "Percent Effect": 62.71},
      {"smiles": "CCOCC1CN(Cc2cccnc2)Cc2nn(C)cc21.O=C(O)C(F)(F)F.O=C(O)C(F)(F)F", "note": "(stereo unspecified)", "Percent Effect": -34.52},
      {"smiles": "COCC1Cn2nnc(-c3cnn(C)c3)c2CN1Cc1cccs1.O=C(O)C(F)(F)F", "note": "(stereo unspecified)", "Percent Effect": 17.22},
      {"smiles": "Cc1nc(-c2ccc(Cl)cc2)n(CC(=O)NC(C)C)c(=O)c1CCO", "Percent Effect": 47.89},
      {"smiles": "CC(C)Oc1ccc(CN2CCC(Cc3nnc(CO)n3C)CC2)cc1", "Percent Effect": -21.53},
      {"smiles": "Cn1cc(CN2CC[C@H]3O[C@H](C(=O)Nc4cnccn4)CC[C@H]32)cn1.O=C(O)C(F)(F)F", "Percent Effect": -14.77},
      {"smiles": "COc1cccc(S(=O)(=O)NC(=O)CCC2CCCC2)c1", "Percent Effect": 97.07},
      {"smiles": "O[C@@H]1CN(c2nc3ccccc3s2)CC[C@H]1c1ccc2c(c1)OCO2", "Percent Effect": -12.43},
      {"smiles": "COc1cccc(C(=O)N2C[C@H]3CC[C@@H]2CN(Cc2cscn2)C3)c1", "Percent Effect": -27.99},
      {"smiles": "c1ccc(OCCNCc2cccs2)nc1", "Percent Effect": -4.17},
      {"smiles": "O=C(CCc1ccco1)Nc1cc(C(F)(F)F)c[nH]c1=O", "Percent Effect": -7.508},
      {"smiles": "Cc1noc(C)c1CNc1c(N2CCCC2)cccc1N1CCCC1", "Percent Effect": 65.01},
      {"smiles": "COc1cccc(C(=O)N2CCOC3(CCCN(C(C)=O)C3)C2)c1", "note": "(stereo unspecified)", "Percent Effect": 5.566},
      {"smiles": "CSc1nccc(-c2cccc(-c3ccn(CC4COCCO4)n3)c2)n1", "note": "(stereo unspecified)", "Percent Effect": 87.01},
      {"smiles": "COc1ncccc1C(=O)N1CC[C@]2(C[C@@H](Oc3cccnc3)CO2)C1.O=C(O)C(F)(F)F.O=C(O)C(F)(F)F", "Percent Effect": -28},
      {"smiles": "COCCNC(=O)C[C@@H]1COC[C@H]2CN(CC3CCOCC3)C[C@@H]12.O=C(O)C(F)(F)F", "Percent Effect": -14.59},
      {"smiles": "CS(=O)(=O)NC[C@H]1OC[C@@H]2CCN(CCc3ccccc3)C[C@@H]21.O=C(O)C(F)(F)F", "Percent Effect": -13.26},
      {"smiles": "Cc1ccc(CN2Cc3nnn(C)c3C(COCc3ccccc3)C2)o1.O=C(O)C(F)(F)F", "note": "(stereo unspecified)", "Percent Effect": -18.88},
      {"smiles": "CCN1CCC2(CC1)CC(NC(=O)c1csnn1)c1ccccc1O2.O=C(O)C(F)(F)F", "note": "(stereo unspecified)", "Percent Effect": 54.1},
      {"smiles": "CCC(CN1CCOCC1)n1cncc1-c1ccc2c(c1)CCCN2C.Cl", "note": "(stereo unspecified)", "Percent Effect": 16.42},
      {"smiles": "CSc1ccc(-c2cc(CN)nc3ccnn23)cc1.Cl", "Percent Effect": 4.059},
      {"smiles": "O=C(Cc1c[nH]c2ccccc12)N1CCN(C(=O)c2ccoc2)CC1", "Percent Effect": 3.224},
      {"smiles": "CC1CCN(C(=O)[C@H]2CC[C@@H]3[C@@H](CCN3Cc3nccs3)O2)CC1.O=C(O)C(F)(F)F", "Percent Effect": -10.06},
      {"smiles": "CNC(=O)C1Cn2ccnc2C2(CCN(Cc3cccc(C)n3)CC2)O1.O=C(O)C(F)(F)F", "note": "(stereo unspecified)", "Percent Effect": -1.384},
      {"smiles": "CCCc1nn(Cc2ccc(Br)s2)c(=O)o1", "Percent Effect": 31},
      {"smiles": "CCOC1COC2(CCN(Cc3cccc(C#N)c3)CC2)C1.O=C(O)C(F)(F)F", "note": "(stereo unspecified)", "Percent Effect": -5.189},
      {"smiles": "CCN1CCOCC12CCN(C(=O)C1CCCC1)CC2.O=C(O)C(F)(F)F", "Percent Effect": -1.07},
      {"smiles": "O=C(O)C(F)(F)F.c1cnc(N2CCO[C@H]3CN(CC4CCC4)C[C@H]32)cn1", "Percent Effect": 6.326},
      {"smiles": "COC[C@]12COC[C@H]1CN(Cc1cc(OC)cc(OC)c1)C2.O=C(O)C(F)(F)F", "Percent Effect": 3.349},
      {"smiles": "Fc1cnc(N2CCCC3(CCN(Cc4ccco4)C3)C2)nc1.O=C(O)C(F)(F)F.O=C(O)C(F)(F)F", "note": "(stereo unspecified)", "Percent Effect": -39.88},
      {"smiles": "CN(C)CCOCC1CN(Cc2ccoc2)Cc2nnn(C)c21.O=C(O)C(F)(F)F.O=C(O)C(F)(F)F", "note": "(stereo unspecified)", "Percent Effect": -17.74},
      {"smiles": "Cc1ccc(-c2cc(C(=O)NCCC3=CCCCC3)[nH]n2)o1", "Percent Effect": 46.03},
      {"smiles": "CN1CCN(S(=O)(=O)c2ncn(C)c2Cl)CC1", "Percent Effect": -34.66},
      {"smiles": "CNC(=O)c1cc2c(nc1N(C)C)CCN(c1ncc(C)cn1)CC2.O=C(O)C(F)(F)F", "Percent Effect": 38.06},
      {"smiles": "Cl.c1ccc(CN2CCNCC(Cc3cnccn3)C2)cc1", "note": "(stereo unspecified)", "Percent Effect": -10.09},
      {"smiles": "NC(=O)NC(=O)CCN1CCN(CC2CC2)c2ccccc21", "Percent Effect": -11.96},
      {"smiles": "COC[C@@H]1CCC[C@@]12CN(Cc1ccc(C)s1)CCO2.O=C(O)C(F)(F)F", "Percent Effect": -18.91},
      {"smiles": "CCOC1COC2(CCN(c3cccc(C)n3)CC2)C1.O=C(O)C(F)(F)F", "note": "(stereo unspecified)", "Percent Effect": -0.3848},
      {"smiles": "COc1cc(C2CC(=O)c3c(O)cc(O)cc3O2)ccc1O", "note": "(stereo unspecified)", "Percent Effect": 5.655},
      {"smiles": "COc1ncc(-c2cc(NCCN(C)C)nc3[nH]ccc23)c(OC)n1", "Percent Effect": -24.47},
      {"smiles": "CC[C@@H]1N(Cc2ccncc2)CCC[C@]12CCC(=O)N2CCOC.O=C(O)C(F)(F)F.O=C(O)C(F)(F)F", "Percent Effect": -19.31},
      {"smiles": "CCc1noc(CS(=O)(=O)CC=C(C)C)n1", "Percent Effect": 29.3},
      {"smiles": "O=C(Cc1cccc(Cl)c1)N[C@@H]1CCNC[C@H]1O", "Percent Effect": -8.967},
      {"smiles": "Cc1ccc(N(CC(=O)N2CCCCC2)C(=O)C2CCCO2)cc1", "note": "(stereo unspecified)", "Percent Effect": -0.08324},
      {"smiles": "CNc1nc(C)cc(NCc2cc(C)cc3c(C)c(C)[nH]c23)n1", "Percent Effect": 64.43},
      {"smiles": "CCn1ncnc1CN(C/C=C/c1ccccc1)CCOC", "Percent Effect": -13.31},
      {"smiles": "Cc1nc(CN2CCC3(CCCO3)CC2)c2ccccn12", "Percent Effect": 77.67},
      {"smiles": "Cc1cc(NC(=O)c2nc(N3CCCC3)ncc2Cl)nc(C(C)C)n1", "Percent Effect": 105.6},
      {"smiles": "CC(Cn1cccn1)NCc1nc(-c2ccccc2Cl)no1", "note": "(stereo unspecified)", "Percent Effect": 1.662},
      {"smiles": "O=C(N[C@H]1CCCC[C@@H]1O)c1cccc(-c2nc3ccccc3[nH]2)c1", "Percent Effect": 55.91},
      {"smiles": "Cc1cccc2nc(CN3CCCC3Cn3cncn3)cn12", "note": "(stereo unspecified)", "Percent Effect": -15.33},
      {"smiles": "CCn1ncc2c1C(COC)N(C(=O)c1cscn1)CC2.O=C(O)C(F)(F)F", "note": "(stereo unspecified)", "Percent Effect": -5.863}
    ]}
  ]
}
